Inconclusive results are not listed. Active and inactive are the calls of the source. Calls follow the shape of the dose curve; as a rule, active = well fitted curve in the direction sought with a large enough effect; inconclusive = small, poorly fitted or top-dose-only effect, or another doubt; inactive = no such curve, though single readings can be large; an effect the other way counts as inactive or inconclusive.
What was measured:
[1] = target: Cellular tumor antigen p53 (Homo sapiens) (UniProt P04637); assay: Primary qHTS for small molecule compounds that upregulate eGFP-tagged delta133p53alpha (in N-terminal) cells. (AID 2060322); conditions: NCI-H358 eGFP-delta133p53alpha fluorescence, 24 h; activation: active compounds read high;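 also: cells pre-induced with doxycycline then dosed without doxycycline; series mostly up to about 56 µM; 0% = DMSO vehicle and 100% = reference activator; nearly all actives have a fitted effect of over 75% in size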
In short: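 NCI-H358 cells pre-induced 24 h with 10 ng/ml doxycycline for eGFP-delta133p53alpha, plated dox-free and exposed 24 h at 37C to titrated compounds. Fixed, Hoechst-stained; gated GFP peak intensity by laser scanning cytometry, normalized to DMSO (0%) and 57.5 uM 5-azacytidine (100%).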

[2] = target: Aldehyde dehydrogenase, mitochondrial (Homo sapiens) (UniProt P05091); assay: qHTS for Inhibitors of the Aldehyde Dehydrogenase Family (ALDH2) Primary screen (AID 2061308);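 also: plate controls were vehicle for no effect and reference inhibitor for full effect; nearly all actives have a fitted effect of over 55% in size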
[3] = target: Retinaldehyde dehydrogenase 3 (Homo sapiens) (UniProt P47895); assay: qHTS for Inhibitors of the Aldehyde Dehydrogenase Family (ALDH1A3) Primary screen (AID 2061315);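 also: plate controls were DMSO vehicle for no effect and reference inhibitor for full effect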

Sequence of Cellular tumor antigen p53 (Homo sapiens) (P04637 whole entry, looked up): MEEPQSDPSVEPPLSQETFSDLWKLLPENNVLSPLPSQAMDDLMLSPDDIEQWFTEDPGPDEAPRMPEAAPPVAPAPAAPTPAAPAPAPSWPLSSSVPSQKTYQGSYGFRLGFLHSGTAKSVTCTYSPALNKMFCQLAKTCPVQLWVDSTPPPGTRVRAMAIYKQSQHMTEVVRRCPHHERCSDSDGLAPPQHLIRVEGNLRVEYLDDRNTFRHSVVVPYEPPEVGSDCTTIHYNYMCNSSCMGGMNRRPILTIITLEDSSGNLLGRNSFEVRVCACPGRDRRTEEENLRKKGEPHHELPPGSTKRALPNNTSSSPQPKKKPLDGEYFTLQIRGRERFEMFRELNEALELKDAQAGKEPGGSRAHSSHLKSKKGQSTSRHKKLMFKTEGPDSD

CC1CCC2C(C)(C)CC(C)(CO)C2(O)C1C(=O)O (configuration not stated)
inactive: activation [1] 15.3% | Potency [2] | Potency [3]

CC(C)C1(O)C=C2C(=O)CC3C(C)(C(=O)O)CCCC3(C)C2CC1 (configuration not stated)
inactive: activation [1] -12.2% | Potency [2] | Potency [3]

O=[N+]([O-])c1ccc(Oc2ccc3c(c2)CCC(c2ccccc2)O3)nc1 (configuration not stated)
inactive: activation [1] 2.33% | Potency [2] | Potency [3]

C[C@]12C[C@@H](O)[C@@H]3C[C@@]1(O[C@@H]1O[C@H](CO)[C@@H](O)[C@H](O)[C@H]1O)[C@]3(COC(=O)c1ccccc1)C(=O)O2
inactive: activation [1] 25.9% | Potency [2] | Potency [3]

CC(C)=CC/C=C(\C)[C@H]1CC[C@]2(C)[C@@H]1[C@H](O)C[C@@H]1[C@@]3(C)CC[C@H](O)C(C)(C)[C@@H]3[C@@H](O[C@@H]3O[C@H](CO)[C@@H](O)[C@H](O)[C@H]3O)C[C@]12C
inactive: activation [1] 1.67% | Potency [2] | Potency [3]

C[C@]1(CO)CN(c2cc(C(=O)Nc3ccc4c(c3)-c3c(c(C(N)=O)nn3-c3ccc(F)cc3)CC4)c(Cl)cn2)C[C@@]1(C)CO
inactive: activation [1] 21.4% | Potency [2] | Potency [3]

CC(C)=CCC[C@](C)(O)[C@H]1CC[C@]2(C)[C@@H]1[C@H](O)CC1[C@@]3(C)CC[C@H](O)C(C)(C)[C@@H]3[C@@H](O[C@@H]3O[C@H](CO)[C@@H](O)[C@H](O)[C@H]3O[C@@H]3O[C@H](CO)[C@@H](O)[C@H](O)[C@H]3O)C[C@]12C (some centres not stated)
inactive: activation [1] -11.6% | Potency [2] | Potency [3]

CC[C@H]1OC(=O)[C@H](C)[C@@H](O[C@H]2C[C@@](C)(OC)[C@@H](O)[C@H](C)O2)[C@H](C)[C@@H](O[C@H]2O[C@H](C)C[C@H](N(C)C)[C@H]2O)[C@](C)(O)C[C@@H](C)C(=O)[C@H](C)[C@@H](O)[C@]1(C)O
inactive: activation [1] 9.67% | Potency [2] | Potency [3]

CC(O)C(C)n1ncn(-c2ccc(N3CCN(c4ccc(OCC5COC(Cn6cncn6)(c6ccc(Cl)cc6Cl)O5)cc4)CC3)cc2)c1=O (configuration not stated)
inactive: activation [1] -5.67% | Potency [2] | Potency [3]

COC(=O)C[C@H]1C(C)(C)[C@H](OC(=O)c2ccccc2)C2CC3=C4CC(=O)O[C@@H](c5ccoc5)[C@]4(C)CCC3[C@@]1(C)C2=O (some centres not stated)
inactive: activation [1] -5.34% | Potency [2] | Potency [3]

CC(=O)C=C=C1C(C)(C)CC(O)CC1(C)O[C@@H]1O[C@H](CO[C@H]2OC[C@](O)(CO)[C@H]2O)[C@@H](O)[C@H](O)[C@H]1O (some centres not stated)
inactive: activation [1] -14.3% | Potency [2] | Potency [3]

C[C@H]1C(=O)N2c3ccccc3[C@@]3(O)C[C@@H]4C(=O)N[C@](C)(c5nc6ccccc6c(=O)n54)N1[C@@H]23
inactive: activation [1] -2.29% | Potency [2] | Potency [3]

COc1cc(C2Oc3c(O)cc(CCCO)cc3C2CO)ccc1O[C@H]1O[C@H](C)[C@@H](O)[C@H](O)[C@@H]1O (some centres not stated)
inactive: activation [1] -19.1% | Potency [2] | Potency [3]

C/C=C/C=C/C(O)=C1/C(=O)[C@]2(C)C(=O)[C@@](C)(O)[C@H]1[C@H]([C@@]1(C)OC(=O)C(C)=C1O)[C@H]2C(=O)CC/C=C/C
inactive: activation [1] -10.7% | Potency [2] | Potency [3]

CC12CCC(OC3OC(CO)C(O)C(OC4OC(CO)C(O)C(O)C4O)C3O)CC1CCC1C2CCC2(C)/C(=C3/COC(=O)C3)CCC12O (configuration not stated)
inactive: activation [1] -3.82% | Potency [2] | Potency [3]

COc1ccc(/C=C/C(=O)O[C@@H]2[C@@H](O[C@@H]3O[C@H](CO)[C@@H](O)[C@H](O)[C@H]3O)[C@@H](O)[C@H](O[C@H]3C4C=CO[C@@H](O[C@@H]5O[C@H](CO)[C@@H](O)[C@H](O)[C@H]5O)C4[C@@]4(CO)O[C@@H]34)O[C@H]2C)cc1 (some centres not stated)
inactive: activation [1] -9.92% | Potency [2] | Potency [3]

CC(=O)O[C@H]1C[C@@]2(C)[C@@H](CC[C@H]3[C@@]4(C)C=CC(=O)[C@@H](C)[C@@H]4[C@H](O)C(=O)[C@@]32C)/C1=C(/CCC=C(C)C)C(=O)O
inactive: activation [1] 17.6% | Potency [2] | Potency [3]

COC(=O)c1ccccc1O[C@@H]1O[C@H](CO[C@@H]2OC[C@@H](O)[C@H](O)[C@H]2O)[C@@H](O)[C@H](O)[C@H]1O
inactive: activation [1] -12.2% | Potency [2] | Potency [3]

CC(C)CC(c1c(O)c(C=O)c(O)c(C=O)c1O)C1CCC(C)(O)C2CC(C(C)(C)O)CCC12C (configuration not stated)
inactive: activation [1] 22.3% | Potency [2] | Potency [3]
